Reference: ChEMBL document CHEMBL1961873, “Compounds: GSK PKIS; Assays: Nanosyn kinase panel” (2012)

Tests used:
[1] = molecular target: Platelet-derived growth factor receptor beta (Homo sapiens) (UniProt P09619); settings: at 1 µM;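 also: each value is a mean percent inhibition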
[2] = molecular target: Tyrosine-protein kinase FRK (Homo sapiens) (UniProt P42685); settings: at 0.1 µM
[3] = molecular target: Tyrosine-protein kinase FRK (Homo sapiens) (UniProt P42685); settings: at 1 µM
[4] = molecular target: Protein-tyrosine kinase 2-beta (Homo sapiens) (UniProt Q14289); settings: at 0.1 µM
[5] = molecular target: Protein-tyrosine kinase 2-beta (Homo sapiens) (UniProt Q14289); settings: at 1 µM
[6] = molecular target: Proto-oncogene tyrosine-protein kinase receptor Ret (Homo sapiens) (UniProt P07949); settings: at 0.1 µM
Sequence of Proto-oncogene tyrosine-protein kinase receptor Ret (Homo sapiens) (P07949 whole entry): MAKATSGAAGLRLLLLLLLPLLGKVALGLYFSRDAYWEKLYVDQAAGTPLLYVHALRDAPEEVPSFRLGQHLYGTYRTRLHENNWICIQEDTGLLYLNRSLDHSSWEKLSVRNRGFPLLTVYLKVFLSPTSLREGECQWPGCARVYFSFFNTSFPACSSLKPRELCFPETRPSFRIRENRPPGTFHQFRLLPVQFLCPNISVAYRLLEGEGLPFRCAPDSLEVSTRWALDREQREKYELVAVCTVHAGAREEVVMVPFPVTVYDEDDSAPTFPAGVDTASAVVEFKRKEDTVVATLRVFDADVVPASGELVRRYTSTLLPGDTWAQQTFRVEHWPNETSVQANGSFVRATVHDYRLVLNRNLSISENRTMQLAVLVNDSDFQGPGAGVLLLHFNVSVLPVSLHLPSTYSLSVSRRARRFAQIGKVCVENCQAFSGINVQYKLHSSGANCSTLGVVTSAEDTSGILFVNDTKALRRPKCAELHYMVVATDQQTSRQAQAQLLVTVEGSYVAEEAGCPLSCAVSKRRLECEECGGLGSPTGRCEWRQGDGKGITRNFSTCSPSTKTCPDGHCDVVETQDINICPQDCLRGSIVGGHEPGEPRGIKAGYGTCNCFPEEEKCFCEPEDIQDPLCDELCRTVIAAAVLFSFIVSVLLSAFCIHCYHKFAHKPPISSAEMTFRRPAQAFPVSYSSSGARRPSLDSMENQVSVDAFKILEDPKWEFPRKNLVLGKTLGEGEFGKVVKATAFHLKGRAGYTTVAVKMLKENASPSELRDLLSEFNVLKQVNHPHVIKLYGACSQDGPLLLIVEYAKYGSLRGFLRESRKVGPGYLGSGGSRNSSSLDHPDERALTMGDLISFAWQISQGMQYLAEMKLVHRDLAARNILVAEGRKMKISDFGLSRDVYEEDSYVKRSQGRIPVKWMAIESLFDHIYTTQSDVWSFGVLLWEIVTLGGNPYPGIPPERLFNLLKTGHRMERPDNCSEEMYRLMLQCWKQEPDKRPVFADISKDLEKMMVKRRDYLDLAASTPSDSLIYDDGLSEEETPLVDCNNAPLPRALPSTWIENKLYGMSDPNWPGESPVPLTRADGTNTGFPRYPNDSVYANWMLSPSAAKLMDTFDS

[7] = molecular target: Proto-oncogene tyrosine-protein kinase receptor Ret (Homo sapiens) (UniProt P07949); settings: at 1 µM
[8] = test system: Proto-oncogene tyrosine-protein kinase receptor Ret (Homo sapiens), P07949 [V804L]; settings: at 0.1 µM
[9] = test system: Proto-oncogene tyrosine-protein kinase receptor Ret (Homo sapiens), P07949 [V804L]; settings: at 1 µM
[10] = test system: Proto-oncogene tyrosine-protein kinase receptor Ret (Homo sapiens), P07949 [Y791F]; settings: at 0.1 µM
Sequence of Proto-oncogene tyrosine-protein kinase receptor Ret (Homo sapiens), P07949 [Y791F] (P07949 whole entry Y791F): as the sequence (P07949 whole entry) above, with Y791F counted along it

[11] = test system: Proto-oncogene tyrosine-protein kinase receptor Ret (Homo sapiens), P07949 [Y791F]; settings: at 1 µM
[12] = molecular target: Macrophage-stimulating protein receptor (Homo sapiens) (UniProt Q04912); settings: at 0.1 µM
[13] = molecular target: Macrophage-stimulating protein receptor (Homo sapiens) (UniProt Q04912); settings: at 1 µM
[14] = molecular target: Proto-oncogene tyrosine-protein kinase ROS (Homo sapiens) (UniProt P08922); settings: at 0.1 µM
Sequence of Proto-oncogene tyrosine-protein kinase ROS (Homo sapiens) (P08922 whole entry): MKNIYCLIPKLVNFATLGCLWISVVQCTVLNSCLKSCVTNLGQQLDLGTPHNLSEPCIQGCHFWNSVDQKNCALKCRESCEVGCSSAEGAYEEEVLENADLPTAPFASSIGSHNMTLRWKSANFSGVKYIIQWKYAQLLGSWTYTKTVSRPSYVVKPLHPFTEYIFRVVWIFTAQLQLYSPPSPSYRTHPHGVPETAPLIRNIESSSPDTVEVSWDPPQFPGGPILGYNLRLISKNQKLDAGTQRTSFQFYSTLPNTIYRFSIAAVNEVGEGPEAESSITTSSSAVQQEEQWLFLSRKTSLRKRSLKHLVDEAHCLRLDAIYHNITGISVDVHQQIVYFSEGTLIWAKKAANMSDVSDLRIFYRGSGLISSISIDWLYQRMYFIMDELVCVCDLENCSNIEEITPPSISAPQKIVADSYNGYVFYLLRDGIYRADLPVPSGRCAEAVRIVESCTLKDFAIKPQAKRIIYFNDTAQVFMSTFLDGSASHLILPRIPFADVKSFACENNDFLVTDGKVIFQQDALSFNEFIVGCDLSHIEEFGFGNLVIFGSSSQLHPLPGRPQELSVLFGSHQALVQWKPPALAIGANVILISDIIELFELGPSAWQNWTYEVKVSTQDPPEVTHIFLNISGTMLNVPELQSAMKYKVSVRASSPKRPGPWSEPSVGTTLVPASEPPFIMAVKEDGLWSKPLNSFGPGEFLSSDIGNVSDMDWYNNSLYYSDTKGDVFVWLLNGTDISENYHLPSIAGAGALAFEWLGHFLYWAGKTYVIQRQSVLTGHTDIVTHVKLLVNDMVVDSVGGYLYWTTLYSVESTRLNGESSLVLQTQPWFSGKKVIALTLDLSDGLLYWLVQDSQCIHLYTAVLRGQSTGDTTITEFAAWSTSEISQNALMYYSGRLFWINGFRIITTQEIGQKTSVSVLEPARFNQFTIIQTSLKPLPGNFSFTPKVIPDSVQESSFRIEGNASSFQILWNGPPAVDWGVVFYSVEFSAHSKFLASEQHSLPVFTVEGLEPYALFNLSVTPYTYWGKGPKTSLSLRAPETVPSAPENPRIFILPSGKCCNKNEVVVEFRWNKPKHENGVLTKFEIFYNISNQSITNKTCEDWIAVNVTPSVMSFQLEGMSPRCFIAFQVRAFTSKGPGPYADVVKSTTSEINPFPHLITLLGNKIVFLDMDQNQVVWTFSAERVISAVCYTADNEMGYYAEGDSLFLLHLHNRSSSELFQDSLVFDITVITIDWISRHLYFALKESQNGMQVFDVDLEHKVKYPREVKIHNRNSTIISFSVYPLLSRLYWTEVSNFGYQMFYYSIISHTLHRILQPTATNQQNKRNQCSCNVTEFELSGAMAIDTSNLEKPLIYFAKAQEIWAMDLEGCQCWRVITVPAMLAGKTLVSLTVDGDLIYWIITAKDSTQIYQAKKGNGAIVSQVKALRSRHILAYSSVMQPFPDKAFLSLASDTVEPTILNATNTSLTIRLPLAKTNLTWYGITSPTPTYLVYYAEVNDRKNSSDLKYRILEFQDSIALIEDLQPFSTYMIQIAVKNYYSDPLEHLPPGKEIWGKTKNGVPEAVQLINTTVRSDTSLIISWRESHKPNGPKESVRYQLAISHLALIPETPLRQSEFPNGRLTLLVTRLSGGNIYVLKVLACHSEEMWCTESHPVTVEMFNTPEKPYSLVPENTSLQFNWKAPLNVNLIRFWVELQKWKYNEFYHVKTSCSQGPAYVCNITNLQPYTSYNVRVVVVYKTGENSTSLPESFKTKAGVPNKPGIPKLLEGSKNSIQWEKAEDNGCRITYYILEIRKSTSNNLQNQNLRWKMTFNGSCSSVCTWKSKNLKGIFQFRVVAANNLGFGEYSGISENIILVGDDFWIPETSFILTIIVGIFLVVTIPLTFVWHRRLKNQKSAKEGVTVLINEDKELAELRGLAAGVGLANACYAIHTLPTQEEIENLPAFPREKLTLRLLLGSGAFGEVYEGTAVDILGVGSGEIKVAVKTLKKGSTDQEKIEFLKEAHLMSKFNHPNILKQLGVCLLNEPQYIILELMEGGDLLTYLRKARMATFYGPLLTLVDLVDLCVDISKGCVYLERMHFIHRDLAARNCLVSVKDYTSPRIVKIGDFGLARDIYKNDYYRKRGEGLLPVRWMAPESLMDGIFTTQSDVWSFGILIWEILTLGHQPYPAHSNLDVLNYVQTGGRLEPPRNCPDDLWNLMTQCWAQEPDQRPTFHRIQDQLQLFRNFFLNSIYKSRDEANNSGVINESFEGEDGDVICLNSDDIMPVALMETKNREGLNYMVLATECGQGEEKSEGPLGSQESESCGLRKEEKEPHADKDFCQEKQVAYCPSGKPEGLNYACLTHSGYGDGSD

[15] = molecular target: Proto-oncogene tyrosine-protein kinase ROS (Homo sapiens) (UniProt P08922); settings: at 1 µM
[16] = molecular target: Proto-oncogene tyrosine-protein kinase Src (Homo sapiens) (UniProt P12931); settings: at 0.1 µM
Sequence of Proto-oncogene tyrosine-protein kinase Src (Homo sapiens) (P12931 2-536 limits assumed): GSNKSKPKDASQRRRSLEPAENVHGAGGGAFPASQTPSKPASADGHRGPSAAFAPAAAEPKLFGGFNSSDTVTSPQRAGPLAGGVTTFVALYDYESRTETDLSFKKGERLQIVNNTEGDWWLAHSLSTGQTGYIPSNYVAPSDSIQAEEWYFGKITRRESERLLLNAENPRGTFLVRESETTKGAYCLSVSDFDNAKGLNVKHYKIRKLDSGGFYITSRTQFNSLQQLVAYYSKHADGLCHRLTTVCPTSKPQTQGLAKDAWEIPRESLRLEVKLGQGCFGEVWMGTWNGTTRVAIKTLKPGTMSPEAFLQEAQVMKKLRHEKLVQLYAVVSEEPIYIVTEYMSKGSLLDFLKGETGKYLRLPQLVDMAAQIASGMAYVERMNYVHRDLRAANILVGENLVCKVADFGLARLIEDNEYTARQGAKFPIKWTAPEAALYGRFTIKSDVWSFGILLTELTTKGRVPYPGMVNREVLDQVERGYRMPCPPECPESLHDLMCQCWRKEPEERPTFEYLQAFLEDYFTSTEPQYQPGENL

[17] = molecular target: Proto-oncogene tyrosine-protein kinase Src (Homo sapiens) (UniProt P12931); settings: at 1 µM
[18] = molecular target: Tyrosine-protein kinase Srms (Homo sapiens) (UniProt Q9H3Y6); settings: at 0.1 µM
[19] = molecular target: Tyrosine-protein kinase Srms (Homo sapiens) (UniProt Q9H3Y6); settings: at 1 µM
[20] = molecular target: Tyrosine-protein kinase SYK (Homo sapiens) (UniProt P43405); settings: at 0.1 µM;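 also: reported percentages are mean inhibition values for SYK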

Sequence of Platelet-derived growth factor receptor beta (Homo sapiens) (P09619 whole entry): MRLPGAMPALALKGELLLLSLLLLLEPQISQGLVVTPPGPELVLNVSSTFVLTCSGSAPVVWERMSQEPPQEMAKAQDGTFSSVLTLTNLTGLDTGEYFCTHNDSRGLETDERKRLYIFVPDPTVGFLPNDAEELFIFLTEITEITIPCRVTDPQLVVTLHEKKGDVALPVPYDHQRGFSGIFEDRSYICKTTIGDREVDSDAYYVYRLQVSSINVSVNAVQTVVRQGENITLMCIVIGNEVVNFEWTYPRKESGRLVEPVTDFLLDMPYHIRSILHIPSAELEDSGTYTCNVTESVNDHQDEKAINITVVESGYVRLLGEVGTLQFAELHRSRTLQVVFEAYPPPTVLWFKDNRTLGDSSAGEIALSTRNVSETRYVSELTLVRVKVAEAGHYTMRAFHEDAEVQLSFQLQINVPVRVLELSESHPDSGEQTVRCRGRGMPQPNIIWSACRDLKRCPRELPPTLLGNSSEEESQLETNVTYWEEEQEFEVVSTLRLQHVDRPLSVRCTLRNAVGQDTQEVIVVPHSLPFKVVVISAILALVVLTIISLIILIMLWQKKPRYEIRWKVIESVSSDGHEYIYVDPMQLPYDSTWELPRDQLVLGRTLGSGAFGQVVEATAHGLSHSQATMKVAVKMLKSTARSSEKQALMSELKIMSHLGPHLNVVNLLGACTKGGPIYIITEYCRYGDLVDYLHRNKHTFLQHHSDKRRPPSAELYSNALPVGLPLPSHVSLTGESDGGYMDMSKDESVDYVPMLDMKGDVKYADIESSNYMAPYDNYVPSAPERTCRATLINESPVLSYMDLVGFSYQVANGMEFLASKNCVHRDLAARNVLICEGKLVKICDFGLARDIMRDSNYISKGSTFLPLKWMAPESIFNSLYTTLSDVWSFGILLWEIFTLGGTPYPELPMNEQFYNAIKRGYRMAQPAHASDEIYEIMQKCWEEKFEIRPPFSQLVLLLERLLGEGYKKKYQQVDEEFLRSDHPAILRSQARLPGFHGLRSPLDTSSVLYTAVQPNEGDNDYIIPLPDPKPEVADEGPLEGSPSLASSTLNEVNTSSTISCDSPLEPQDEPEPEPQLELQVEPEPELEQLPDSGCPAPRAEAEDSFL

SMILES	inhibition [1] [%]	inhibition [2] [%]	inhibition [3] [%]	inhibition [4] [%]	inhibition [5] [%]	inhibition [6] [%]	inhibition [7] [%]	inhibition [8] [%]	inhibition [9] [%]	inhibition [10] [%]	inhibition [11] [%]	inhibition [12] [%]	inhibition [13] [%]	inhibition [14] [%]	inhibition [15] [%]	inhibition [16] [%]	inhibition [17] [%]	inhibition [18] [%]	inhibition [19] [%]	inhibition [20] [%]
CCN1CCC(C(=O)Nc2n[nH]c3nnc(-c4cccc(F)c4F)cc23)CC1	4.95	0.31	1.25	-2.3	1.39	2.54	-1.84	4.84	8.91	3.29	3.53	0.53	0.25	-1.03	3.74	-1.14	-2.38	1.44	2.12	0.98
c1ccc(-c2n[nH]cc2-c2ccnc(-c3ccc(OCCn4ccnc4)cc3)c2)nc1	65.6	1.69	2.79	2.99	3.76	2	9.49	2.75	13.2	2.44	19.1	3.8	3.01	3.08	10.7	-2.63	8.69	0.16	3.94	-0.7
COc1ccc(-c2nn3ncccc3c2-c2ccnc(Nc3ccc(F)c(F)c3)n2)cc1	15.3	0.7	2.26	6.54	17.9	4.85	18.1	16.2	15.8	9.34	19.1	1.18	2.96	6.57	9.74	3.58	19.4	-2.81	1.37	-2.45
COc1cc2c(cc1Nc1nc(Nc3cccc(F)c3C(N)=O)c3cc[nH]c3n1)N(C(=O)CN1CCN(C(C)C)CC1)CC2	5.17	0.37	1.24	57.7	93.4	1.04	5.75	1.85	7.87	1.11	6.08	-1.39	-1.15	31.6	73.7	4.53	11.8	-1.09	0.82	3.25
Cc1cc(O)cc(C)c1/C=C/c1cncc(C(=O)OC(C)(C)C)c1	43.3	3.51	20.1	13.2	7.22	5.39	7.34	3.42	11.6	4.05	12.1	8.51	8.66	6.94	10.4	14.1	58.6	10.2	43.4	-0.49
COC(=O)Nc1nc2cc(Oc3ccc(NC(=O)Nc4ccccc4)cc3)ccc2[nH]1	20.8	1.73	1.93	-1.17	6.99	11.1	26.6	8.3	13.8	15.3	25.8	7.21	8.17	2.15	2.86	5.93	7.76	0.48	-1.09	-5.19
COc1ccc2ncn(-c3cc(O[C@H](C)c4ccccc4C(F)(F)F)c(C(N)=O)s3)c2c1	37.5	-0.74	1.39	-4.13	-9.62	1.52	4.27	3.57	3.91	2.46	4.51	-2.2	0.45	2.67	3.29	-2.12	-0.06	3.94	1.04	-1.01
CNC(=O)c1cncc(/C=C/c2ccccc2C)c1	20.1	1.01	1.8	5.28	5.23	3.93	6.36	5.6	11.8	2.57	12.3	1.43	5.25	4.35	5.86	8.47	13.7	1.18	0.97	-0.75
N#Cc1cccc(Nc2ncc(-c3ccccc3)o2)c1	26.1	0.92	3.54	1.87	7.64	2.14	3.79	0.71	14.4	0.39	10.8	-0.08	-1.06	2.33	3.19	6.64	19.9	2.21	2.55	1.05
COc1c(C(N)=O)cc(-c2ccc(Cl)cc2)cc1-c1ccc(S(N)(=O)=O)cc1	1.5	2.55	3.5	5.92	12.1	2.82	4.87	6.61	9.45	6.18	7.43	6.88	6.97	12.2	14.6	10.9	14.6	-1.8	-2.15	1.78
c1cnn2ncc(-c3ccnc(NCCCN4CCOCC4)n3)c2c1	4.61	0.16	0.39	9.94	6.44	4.78	0.87	2.98	2.2	6.04	0.64	7.49	0.88	5.24	8.64	2.26	5.93	0.14	1.41	-6.13
O=C(O[C@H]1CN[C@H](C#Cc2cc3ncnc(Nc4ccc(OCc5cccc(F)c5)c(Cl)c4)c3s2)C1)N1CCOCC1	5.35	3.74	2.3	12.3	16.8	2	10.6	2.92	6.95	4.36	7.29	1.25	12.9	6.55	8.8	-0.25	11.3	-2.71	-2.76	-7
CS(=O)(=O)CCNCc1ccoc1-c1ccc2ncnc(Nc3ccc(OCc4ccccc4)cc3)c2c1	5.15	-0.85	0.98	0.12	1.57	3.73	0.18	8.41	9.53	4.19	9.63	1.78	-1.8	0.39	2	3.56	4.6	-1.68	-0.79	-2.93
